Assay results as given in PubChem BioAssay AID1851 (National Center for Advancing Translational Sciences (NCATS), 2009).
Where “and” joins values, the source holds several entries; their conditions need not be identical. Equal entries are not always repeated. In all, about 16,000 compounds went through this assay and about 2,600 (16%) were called active. Not shown: some 20% with an inconclusive outcome. Calls come from the whole dose curve; as a rule, active = well fitted curve in the direction sought with a large enough effect; inconclusive = small, poorly fitted or top-dose-only effect, or effect the other way; inactive = no such curve, though single readings can be large or run the other way. Not all results are given here.

biological target: Cytochrome P450 2D6 (Homo sapiens) (UniProt P10635); assay: Cytochrome panel assay with activity outcomes; details: recombinant CYP, pro-luciferin dealkylation, luminescence, p450-cyp2d6; series mostly up to 57.1 µM; activity, negative = inhibition: at the top concentration
% is set by controls: 0 for no effect and ±100 for the full control effect.

Cytochrome P450 2D6 (Homo sapiens), sequence (P10635 whole entry, looked up): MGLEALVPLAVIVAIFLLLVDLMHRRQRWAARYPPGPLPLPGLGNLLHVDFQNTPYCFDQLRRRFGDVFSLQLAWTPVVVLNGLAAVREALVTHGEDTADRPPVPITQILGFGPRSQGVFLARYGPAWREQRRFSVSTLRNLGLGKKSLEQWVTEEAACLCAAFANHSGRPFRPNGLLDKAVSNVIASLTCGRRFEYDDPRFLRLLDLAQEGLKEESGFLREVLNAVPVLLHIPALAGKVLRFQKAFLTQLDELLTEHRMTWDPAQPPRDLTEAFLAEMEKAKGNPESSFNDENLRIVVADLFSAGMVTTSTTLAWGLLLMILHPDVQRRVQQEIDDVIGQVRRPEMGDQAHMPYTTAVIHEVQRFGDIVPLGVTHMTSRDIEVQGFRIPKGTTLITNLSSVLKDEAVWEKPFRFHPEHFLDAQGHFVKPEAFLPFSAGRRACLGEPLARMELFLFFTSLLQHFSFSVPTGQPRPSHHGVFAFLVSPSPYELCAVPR

SMILES | activity, negative = inhibition | AC50
O=C1COc2ccc(OCc3ccc(F)cc3)cc21 | -20.1% (inactive) | 
Cc1ccc(S(=O)(=O)N[C@H](C(=O)Oc2ccc3c(C(F)(F)F)cc(=O)oc3c2)c2ccccc2)cc1 | -6.64% (inactive) | 
Cc1ncc(CO)c(CO)c1O | -5.06% [at 25.6 µM] (inactive) | 
O=[n+]1c2c(n([O-])c3cc(F)c(F)cc31)CCCC2 | 3.89% (inactive) | 
COc1ccc2c(Cl)c(C(=O)NCCCn3ccnc3)sc2c1Cl |  | 0.631 µM (active)
CC(C)(N=NC(C)(C)C1=NCCN1)C1=NCCN1 | 6.75% [at 11.4 µM] (inactive) | 
COC(=O)[C@@]1(Cc2ccc(F)cc2)[C@H]2c3cc(C(=O)N4CCCC4)n(Cc4ccc(S(C)(=O)=O)cc4)c3C[C@H]2CN1C(=O)c1ccccc1 | -15.9% (inactive) | 
CCCCOc1ccc(OC(=O)c2cccnc2)cc1 | -25.1% (inactive) | 
CCN(CC)CCn1c(=S)[nH]c2cc3c(cc2c1=O)OCO3 |  | 0.631 µM (active)
C/C(=N\NC(N)=S)c1ccc[nH]1 | 7.95% [at 11.4 µM] (inactive) | 
CC(=O)O[C@H]1C2=CO[C@H](C)[C@H]3[C@H]4C5=C([C@H](O)[C@H]6O[C@@H]6C5=O)[C@H](O[C@H]4C)[C@@]23C(=O)[C@H]2O[C@@H]21 | 17.5% [at 11.4 µM] (inactive) | 
CCOC(=O)c1cnc(-c2ccccc2)nc1Oc1ccccc1 | 3.05% (inactive) | 
C[N+](C)(C)CCO | 1.57% (inactive) | 
CN(C)C[C@H]1CCC2=C(C1=O)C(c1ccc(Cl)c(Cl)c1)C1=C(CC[C@H](CN(C)C)C1=O)O2 | -12.4% [at 11.4 µM] (inactive) | 
CCOC(=O)N/N=C1/C[C@@H](O)[C@@H](O)[C@@H]2[C@@H]3C(=O)N(CC)C(=O)[C@H]3CC[C@H]12 | -3.76% [at 11.4 µM] (inactive) | 
COc1ccc(NC(=S)N(CCc2nc3cc(C)c(C)cc3[nH]2)Cc2cccnc2)cc1 |  | 11.2 µM (active)
COc1ccc2c(c1[N+](=O)[O-])CCC/C2=N/OC(=O)c1ccccc1SC | -3.18% (inactive) | 
COC(=O)C/C=C\[C@@H](C)[C@@H](/C=N\O[C@@H](C)c1cn([C@H]2COC[C@H]2O)nn1)OC | 15.1% [at 11.4 µM] (inactive) | 
COCCN(CCOC)S(=O)(=O)c1ccc(C(=O)Nc2nc(C)c(C(C)=O)s2)cc1 | -11.8% (inactive) | 
Cc1cc(C(=O)N/N=C/c2cccc(OC(=O)c3ccco3)c2)n[nH]1 |  | 17.8 µM (active)
CCCNC(=O)OC[C@@H]1O[C@H](CCON=C(C)C)C=C[C@@H]1Oc1ccc(OC)cc1 | -7.52% [at 11.4 µM] (inactive) | 
Cc1cc(Cl)ccc1OCC(=O)N/N=C1\CCCc2ccccc21 | 19.9% (inactive) | 
Oc1ccc2ccccc2c1CN(Cc1c(O)ccc2ccccc12)C1CCCCC1 |  | 0.631 µM (active)
Cc1ccc(S(=O)(=O)N[C@H]2COC(=O)C/C=C\[C@H](C)[C@@H](NS(=O)(=O)c3ccc(C)cc3)COC(=O)C/C=C\[C@@H]2C)cc1 | 8.84% [at 11.4 µM] (inactive) | 
CC(=O)C[C@H](O)[C@@H](NC(=O)OC(C)(C)C)C(C)C | -3.21% [at 11.4 µM] (inactive) | 

SMILES | activity, negative = inhibition | AC50
CCC(C)Nc1nc(OCC(F)(F)F)nc(OCC(F)(F)F)n1 (centres undefined) | 5.26% (inactive) | 
COCC(=O)N1CCC[C@@]2(CCN(C(c3ccccc3)c3ccccc3)C2)C1 |  | 6.31 µM (active)
COc1ccc(COC(=O)N/N=C2/C[C@@H](O)[C@@H](O)[C@@H]3[C@@H]4C(=O)N(C(C)(C)C)C(=O)[C@H]4CC[C@H]23)cc1 | 19.2% [at 11.4 µM] (inactive) | 
COc1ccc(-c2nc3cnc(N4CCOCC4)nc3n(CCc3ccccc3)c2=O)cc1 | -0.0486% (inactive) | 
O=C1C[C@@H](O)[C@@H](O)[C@H]2[C@@H]3C(=O)N(C4CCCCC4)C(=O)[C@@H]3CC[C@H]12 | 9.04% [at 11.4 µM] (inactive) and 6.81% [at 11.4 µM] (inactive) and 7.19% [at 11.4 µM] (inactive) | 
CC(=O)NCCc1c(Cc2ccccc2)[nH]c2ccccc12 | -11.5% (inactive) | 
CN(Cc1cccc2ccccc12)Cc1cccc2ccccc12 |  | 0.398 µM (active)
COc1ccc(C(=O)Nc2scc(-c3ccc(Cl)cc3Cl)c2C(N)=O)cc1 |  | inactive
CN(C)c1ncc2nc(-c3ccc(Cl)cc3)c(=O)n(Cc3ccc(F)cc3)c2n1 | -6.6% (inactive) | 
O=C(O)CCC(=O)N1CCN(c2ccccn2)CC1 | -14.8% (inactive) | 
O=C(Nc1ncn[nH]1)c1ccc([N+](=O)[O-])cc1[N+](=O)[O-] | -18.7% (inactive) | 
Fc1ccc(C2=Nn3c(Cc4ccccc4F)nnc3SC2)cc1 | -7.98% (inactive) | 
COc1ccc(/C=C(/C#N)C(=O)NC2CCCCC2)cc1Br | 13.5% (inactive) | 
COc1ccc(-n2ncc3c(NCC4CCCO4)ncnc32)cc1 (centres undefined) | -3.61% (inactive) | 
O=C(O)[C@H]([C@H]1NCCS1)N1Cc2ccccc2C1 | 5.75% [at 11.4 µM] (inactive) | 
COc1ccc(-c2csc3c2[N+]2=CCC=C2C3=O)cc1 |  | 3.16 µM (active)
CCOC(=O)CSC1=C(C#N)C(c2sccc2C)CC(=O)N1 (centres undefined) | 3.89% (inactive) | 
Cc1ccc(-n2cc(C(=O)c3ccc4ccccc4c3O)cn2)cc1 | -1.3% (inactive) | 
S=C(CSc1ccccc1)Nc1cccc2ccccc12 | -5.75% [at 11.4 µM] (inactive) | 
COc1cc([C@H](O)CO)ccc1O |  | inactive
O=C(Nc1ccccc1-c1nc2ccccc2[nH]1)c1ccc(S(=O)(=O)N2CCCCC2)cc1 | -16.2% (inactive) | 
Cc1c(CC(C)(C)C(=O)O)n(Cc2ccc(Cl)cc2)c2ccc(F)cc12 | 13.4% (inactive) | 
COc1ccc(Oc2ncc3nc(-c4cccs4)c(=O)n(C)c3n2)cc1 | -1.75% (inactive) | 
Cn1c(-c2sccc2OCc2ccccc2)n[nH]c1=S | -13.7% (inactive) | 
